We go through ten compounds from PubChem BioAssay (NCATS).

Experiment [1] concerns the target Voltage-gated inwardly rectifying potassium channel KCNH2 (Homo sapiens) (UniProt Q12809). The experiment can be described thus: qHTS Assay for Small Molecule Inhibitors of the Human hERG Channel Activity (AID 588834).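 Note: top concentration of the series differs between compounds; lower thallium flux fluorescence means stronger hERG block; nearly all actives have a fitted effect of over 50% in size.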 The procedure, abridged:
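In hERG-transduced U2OS cells, dye-loaded for 1 hr at room temperature in dark, test compounds incubated 10 min at 37 °C before thallium stimulation. AC50 values derived by Hill modelling of concentration-response.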

Experiment [2] has as its target Luciferin 4-monooxygenase (Photinus pyralis) (UniProt P08659). As to the kind of experiment: Biochemical firefly luciferase enzyme assay for NPC (AID 624030).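 Note: purified P. pyralis luciferase at 10 nM with luciferin and ATP substrate; series mostly up to about 59 µM; nearly all actives have a fitted effect of over 70% in size.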 The procedure, abridged: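 Counter-screen for direct inhibition of the luciferase enzyme by approved-drug library compounds, run at 10 nM enzyme in 50 mM Tris acetate (final). Luminescence was read within 5 min of enzyme-buffer addition and normalized to PTC124 versus DMSO (0%).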

The nature of experiment [3]: S16 Schwann cell viability assay (CellTiter-Glo assay) (AID 624031).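 Note: native untransfected S16 rat Schwann cells; series mostly up to about 58 µM; nearly all actives have a fitted effect of over 70% in size.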 The procedure, abridged: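 Counter-screen for cytotoxicity: parental S16 rat Schwann cells lacking the PMP22 reporters, treated 24 h with compound, viability from cellular ATP by CellTiter-Glo luminescence, normalized to DMSO (0%) and no-cell wells.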

The structures appear in SMILES notation. Results filed as inconclusive are left out. A call without a number means that no potency is given here. The source made the active and inactive calls. Calls come from the whole dose curve; as a rule, active = well fitted curve in the direction sought with a large enough effect; inconclusive = small, poorly fitted or top-dose-only effect, or another doubt; inactive = no such curve, though single readings can be large; an effect the other way counts as inactive or inconclusive.

Chain of Voltage-gated inwardly rectifying potassium channel KCNH2 (Homo sapiens) (Q12809 whole entry, looked up): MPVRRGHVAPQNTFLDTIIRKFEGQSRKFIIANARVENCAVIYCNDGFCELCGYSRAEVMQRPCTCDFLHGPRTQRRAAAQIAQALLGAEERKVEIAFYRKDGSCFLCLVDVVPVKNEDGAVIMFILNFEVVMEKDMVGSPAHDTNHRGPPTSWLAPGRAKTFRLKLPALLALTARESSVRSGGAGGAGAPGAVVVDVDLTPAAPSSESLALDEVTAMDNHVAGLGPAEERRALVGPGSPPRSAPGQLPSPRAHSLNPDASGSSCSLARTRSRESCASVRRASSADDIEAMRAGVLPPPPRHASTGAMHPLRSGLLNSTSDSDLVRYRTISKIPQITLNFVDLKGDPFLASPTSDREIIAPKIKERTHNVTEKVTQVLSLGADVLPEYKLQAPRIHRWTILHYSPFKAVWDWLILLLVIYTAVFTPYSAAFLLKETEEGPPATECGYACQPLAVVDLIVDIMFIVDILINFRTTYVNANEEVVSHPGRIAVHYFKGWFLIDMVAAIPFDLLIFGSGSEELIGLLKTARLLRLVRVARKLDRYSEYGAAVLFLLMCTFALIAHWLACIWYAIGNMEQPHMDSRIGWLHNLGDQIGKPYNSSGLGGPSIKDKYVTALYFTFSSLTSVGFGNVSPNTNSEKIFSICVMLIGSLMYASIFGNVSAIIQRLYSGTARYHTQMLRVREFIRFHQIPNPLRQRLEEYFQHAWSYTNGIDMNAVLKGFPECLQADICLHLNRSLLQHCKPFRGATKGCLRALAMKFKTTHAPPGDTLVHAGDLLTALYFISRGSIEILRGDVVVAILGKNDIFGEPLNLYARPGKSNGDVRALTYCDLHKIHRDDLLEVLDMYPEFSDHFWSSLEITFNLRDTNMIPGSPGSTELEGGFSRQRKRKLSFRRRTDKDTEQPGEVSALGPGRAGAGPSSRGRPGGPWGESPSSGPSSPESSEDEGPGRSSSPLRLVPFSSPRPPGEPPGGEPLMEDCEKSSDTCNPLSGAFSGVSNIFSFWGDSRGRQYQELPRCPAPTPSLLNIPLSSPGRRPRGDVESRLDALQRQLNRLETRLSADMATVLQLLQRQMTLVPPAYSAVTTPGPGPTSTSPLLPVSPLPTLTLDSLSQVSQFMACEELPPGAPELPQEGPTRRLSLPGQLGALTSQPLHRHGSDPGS
Chain of Luciferin 4-monooxygenase (Photinus pyralis) (P08659 whole entry, looked up): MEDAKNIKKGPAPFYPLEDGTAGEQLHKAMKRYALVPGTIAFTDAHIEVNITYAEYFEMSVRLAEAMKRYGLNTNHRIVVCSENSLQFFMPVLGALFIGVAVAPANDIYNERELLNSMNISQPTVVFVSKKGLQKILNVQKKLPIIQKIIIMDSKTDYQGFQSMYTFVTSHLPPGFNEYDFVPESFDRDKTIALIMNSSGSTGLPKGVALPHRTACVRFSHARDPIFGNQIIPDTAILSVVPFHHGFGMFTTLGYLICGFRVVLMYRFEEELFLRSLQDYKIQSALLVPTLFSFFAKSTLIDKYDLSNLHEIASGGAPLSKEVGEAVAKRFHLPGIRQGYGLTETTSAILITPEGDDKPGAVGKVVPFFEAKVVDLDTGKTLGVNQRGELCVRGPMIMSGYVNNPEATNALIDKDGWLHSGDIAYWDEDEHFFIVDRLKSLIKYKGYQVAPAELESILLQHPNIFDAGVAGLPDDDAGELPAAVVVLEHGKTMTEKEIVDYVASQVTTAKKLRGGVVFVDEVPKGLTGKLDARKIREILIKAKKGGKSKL

Consider `Cc1ccc(S(=O)(=O)NC(=O)NC2CCCCCCC2)cc1`, for which the Potency entry in experiment [1] and in experiment [2] was “inactive” each time. For the same compound, the call in experiment [3] was inactive.

Take `Cc1c(I)c(=O)n(-c2ccccc2)n1C`: the Potency entry in experiment [1] and in experiment [2] was “inactive” throughout. In addition, the outcome in experiment [3] was inactive.

As for `O=C(O)c1ccccc1C(=O)Nc1ccc(S(=O)(=O)Nc2nccs2)cc1`, the Potency result in experiment [2] is “inactive”. In addition, the compound was classed as inactive in experiment [3].

Regarding `O=C1c2ccccc2C(=O)C1c1ccc(Br)cc1`, the Potency result in experiment [1] is “inactive”. The result in experiment [3] was inactive.

With `O=C(NCCCN1CCOCC1)c1ccc(Cl)cc1`, the Potency entry in experiment [1] and in experiment [2] was “inactive” each time. Also, the compound was called inactive in experiment [3].

As for `CCCCC1(COC(=O)CCC(=O)O)C(=O)N(c2ccccc2)N(c2ccccc2)C1=O`, the Potency result in experiment [1] and in experiment [2] was “inactive” each time. In experiment [3], the result was inactive.

On to `COc1ccc(Cc2cnc(N)nc2N)cc1OC`, for which the Potency entry in experiment [1] and in experiment [2] was “inactive” each time. Besides, in experiment [3], the compound was called inactive.

As for `NC(=O)CCCCC1CCSS1` (configuration not stated), the Potency result in experiment [1] and in experiment [2] was “inactive” each time. The compound was called inactive in experiment [3].

On to `Nc1ncnc(Nc2ccccc2)n1`, for which the Potency result in experiment [1] and in experiment [2] was “inactive” each time. Further, in experiment [3], the outcome was inactive.

`O=C(O)CNC(=O)c1ccccc1I`: the Potency result in experiment [1] is “inactive”. In experiment [3], the compound was classed as inactive.
